An excerpt weighted towards active compounds, which were near 2.4% of everything screened.
Platelet DG rel = platelet dense granule release activity; AID 1663; human platelet-rich plasma, SFLLRN dense granule ATP release, luminescence; 300,000 tested, 0.22% active; inhibition, %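 (compounds screened at 7.5 µM in platelet-rich plasma)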;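 active = mean replicate score, as percent of positive control, at or above 50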
SENP7 inh = inhibitors of human SENP7 protease. inhibition, % at 5 µM. Q9BQF6. recombinant SENP7, Z-RLRGG-aminoluciferin luminescence, 40 min. 330,000 tested, 1.5% active;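 active = inhibition above about 50% at the single test dose, limit read from the data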
SENP6 inh = blocks the human protease SENP6; Q9GZR1; Recombinant SENP6 catalytic domain, aminoluciferin luminescence; inhibition, % at 10 µM; 330,000 tested, 1.8% active; AID 2599;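 active = inhibition above about 50% at the single tested dose, limit read from the data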
SENP8 block-1 = inhibitors of human SENP8 protease. Q96LD8. purified SENP8, Z-RLRGG-aminoluciferin cleavage, luminescence. inhibition, % at 10 µM. 330,000 tested, 1.2% active. AID 2540; in the data active = inhibition above about 50%
Target sequence (Q96LD8 whole entry, looked up): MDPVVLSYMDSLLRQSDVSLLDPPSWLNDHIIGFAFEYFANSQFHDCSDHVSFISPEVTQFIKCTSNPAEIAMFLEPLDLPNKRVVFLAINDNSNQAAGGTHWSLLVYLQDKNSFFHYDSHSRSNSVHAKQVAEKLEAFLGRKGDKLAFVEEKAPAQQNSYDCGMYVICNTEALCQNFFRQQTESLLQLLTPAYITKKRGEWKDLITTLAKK
SENP8 block-2 = SENP8 (human) protease inhibition | Q96LD8 | recombinant SENP8, Nedd8 substrate fluorescence | inhibition, % at 20 µM | 360,000 tested, 0.64% active; in the data active = inhibition mostly above about 40%, no sharp cut-off; inactive = mostly below about 27%
SENP8 confirm = confirmation of human SENP8 protease inhibitors. shares compounds with SENP7 inh. Recombinant SENP8, Z-RLRGG-aminoluciferin luminescence, 60 min. inhibition, % at 12.5 µM. 6,200 tested, 40% active. AID 488912;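 active = mean inhibition across replicates above about 50%, limit read from the data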
SENP6 confirm = confirmation of human SENP6 protease inhibitors; shares compounds with SENP7 inh; recombinant SENP6, Z-RLRGG-aminoluciferin luminescence; inhibition, % at 12.5 µM; 6,200 tested, 58% active; AID 488915
SENP7 conf = confirmation of human SENP7 protease inhibitors. shares compounds with SENP7 inh. recombinant SENP7, Z-RLRGG-aminoluciferin luminescence, 40 min. 6,200 tested, 69% active. inhibition, % at 12.5 µM. AID 488917
Casp3 SENP sel = inhibits human caspase-3 in SENP selectivity test | shares compounds with SENP7 inh | 6,200 tested, 60% active | inhibition, % at 12.5 µM | purified caspase-3, Z-DEVD-aminoluciferin luminescence, 60 min;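 active = mean inhibition above about 50%, limit read from the data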
Target sequence (P42574 28-227 limits assumed): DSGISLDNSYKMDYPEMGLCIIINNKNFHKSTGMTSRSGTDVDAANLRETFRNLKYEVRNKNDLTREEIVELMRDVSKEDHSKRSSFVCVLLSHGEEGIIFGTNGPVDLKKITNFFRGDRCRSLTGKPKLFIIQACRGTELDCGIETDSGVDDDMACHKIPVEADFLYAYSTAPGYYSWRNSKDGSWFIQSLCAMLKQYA
SENP luc ctr = interferes with luciferase luminescence in SENP counter-screen; Pre-incubated SENP8/Z-RLRGG-aminoluciferin, luciferase luminescence interference; shares compounds with SENP7 inh; 6,200 tested, 39% active; inhibition, % at 12.5 µM;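 active = mean inhibition above about 50% when retested at one dose, limit read from the data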
Of the large screens only hits and unclear results are named; the others gave an inactive call (follow-up assays come after a bar, where shown).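 The calls were made as follows, unless noted: active = mean inhibition above about 50% in the one-dose retest (limit read from the data); inactive = the rest.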

COC(=O)c1cccc(C(=O)N2CCCC(Nc3ccc(C)c(C)c3)C2)c1 (centres undefined)	none
COc1cc(SC)ccc1C(=O)Nc1ccc(C)cc1	none
O=C(c1ccccc1)c1cnc(-c2ccccc2)s1	SENP7 inh 96, SENP6 inh 93, SENP8 block-1 89 | SENP8 confirm 54 | SENP6 confirm inactive | SENP7 conf 73 | Casp3 SENP sel 62 | SENP luc ctr inactive
COc1ccc(Nc2nnc(SCC(=O)/C=C3/N(C)c4ccccc4C3(C)C)s2)cc1	none
Cn1c(/C=N/Nc2nc3ccccc3[nH]2)nc2ccccc21	SENP7 inh 74.3, SENP6 inh 83.1, SENP8 block-1 60.2 | SENP8 confirm 61.9 | SENP6 confirm 58.9 | SENP7 conf 82.2 | Casp3 SENP sel 52.3 | SENP luc ctr inactive
O=c1oc(-c2ccccc2)nc2sc3c(c12)CCCC3	SENP7 inh 96, SENP6 inh 94, SENP8 block-1 92 | SENP8 confirm 62 | SENP6 confirm inactive | SENP7 conf inactive | Casp3 SENP sel 81 | SENP luc ctr inactive
CCSc1nnc(Cc2cc(=O)[nH]c(=O)[nH]2)n1-c1cc(C)ccc1C	SENP6 inh 53.1 | SENP8 confirm inactive | SENP6 confirm inactive | SENP7 conf inactive | Casp3 SENP sel inactive | SENP luc ctr inactive
NC(Cc1ccc(C(F)(F)F)cc1)c1csc(Nc2ccc(S(N)(=O)=O)cc2)n1 (centres undefined)	none (no result: Platelet DG rel, SENP7 inh, SENP6 inh, SENP8 block-1)
CC(=O)N1c2ccc(S(=O)(=O)N3CCCCC3)cc2CC1C(=O)NCc1ccccc1C (centres undefined)	none
COc1cccc(/C=N/Nc2nccnc2Cl)c1O	Platelet DG rel 84, SENP7 inh 100, SENP6 inh 97, SENP8 block-1 96 | SENP8 confirm 98 | SENP6 confirm 99 | SENP7 conf 102 | Casp3 SENP sel 98 | SENP luc ctr 88
O=C(COc1ccc(Cl)cc1)c1ccc(O)cc1O	SENP6 inh 58 | SENP8 confirm 54 | SENP6 confirm inactive | SENP7 conf 72 | Casp3 SENP sel 67 | SENP luc ctr 53
O=C(OCc1nc2ccccc2s1)c1ccccc1O	SENP7 inh 86.2, SENP6 inh 91.9, SENP8 block-1 84.6 | SENP8 confirm 88.7 | SENP6 confirm 90.5 | SENP7 conf 97.7 | Casp3 SENP sel 83.3 | SENP luc ctr 74.3
O=C1CC(c2ccco2)CC(O)=C1C=NCCN1CCNCC1 (centres undefined)	none
COc1ccc(NC(=O)c2ccc3c(c2)OCO3)cc1Cl	SENP7 inh 93, SENP6 inh 80, SENP8 block-1 83 | SENP8 confirm inactive | SENP6 confirm 88 | SENP7 conf 99 | Casp3 SENP sel 88 | SENP luc ctr inactive
O=C(Nc1ccc2ccccc2n1)c1ccccc1Br	SENP7 inh 84, SENP6 inh 79, SENP8 block-1 77 | SENP8 confirm inactive | SENP6 confirm 80 | SENP7 conf 97 | Casp3 SENP sel 82 | SENP luc ctr inactive
CC(=O)Nc1ccc(S(=O)(=O)NC2CC(=O)N(c3ccc4c(c3)OCCO4)C2)cc1 (centres undefined)	none
COc1cccc(NC(=O)c2cccc(Cl)c2)c1	SENP7 inh 77, SENP6 inh 83, SENP8 block-1 77 (no result: Platelet DG rel) | SENP8 confirm 81 | SENP6 confirm 79 | SENP7 conf 95 | Casp3 SENP sel 83 | SENP luc ctr 81
Cc1ccc(/C=C2\SC(=S)N(CCC(=O)N3CCOCC3)C2=O)cc1	none
C[C@@H]1CN([C@H](C)CO)C(=O)CCCn2nncc2CO[C@H]1CN(C)C(=O)c1ccc(N2CCN(C)CC2)cc1	none (no result: Platelet DG rel, SENP7 inh, SENP6 inh, SENP8 block-1)
O=C(c1cc(-c2ccc3c(c2)OCO3)on1)N1CCOCC1	SENP7 inh 56.9, SENP6 inh 67.5 | SENP8 confirm 58.0 | SENP6 confirm 52.5 | SENP7 conf 84.3 | Casp3 SENP sel 82.0 | SENP luc ctr 54.2
CCS(=O)(=O)c1ccc2oc(Nc3ccccc3Cl)nc2c1	Platelet DG rel 57.3, SENP7 inh 92.3, SENP6 inh 94.6, SENP8 block-1 91.4 | SENP8 confirm 73.7 | SENP6 confirm 92.1 | SENP7 conf 99.2 | Casp3 SENP sel 93.6 | SENP luc ctr inactive

Source: PubChem BioAssay (several laboratories)
